Compound activity (PubChem)
The list is not random: actives were taken first. Their share in the collection is about 18%.
IL-1B inflam inh: qHTS for Inhibitors of Inflammasome Signaling: IL-1-beta AlphaLISA Primary Screen | THP-1 LPS/ATP IL-1B secretion, AlphaLISA, 16 h; active compounds read low | activity change, % at 57.5 µM | 4.7% of 360,000 active | AID 743279, 2014; in the data active = activity change below about -50%; inconclusive = mostly about -30% to -49%
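THP-1 cells pretreated 1 hr with compounds (up to 57.5 uM final), then stimulated with LPS (250 ng/mL final) plus ATP (1.25 mM final); secreted IL-1B measured by AlphaLISA after 16 hr, decreased signal indicating inhibition.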
LDHA inh: qHTS assay for inhibitors of human lactate dehydrogenase; L-lactate dehydrogenase A chain (Homo sapiens), P00338; purified LDHA, NADH/diaphorase-resazurin fluorescence; active compounds read low; activity change, % (values are at about 110 or 230 µM); 0.15% of 480,000 active; in the data active = activity change below about -30%; inconclusive = mostly about -25% to -30%;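 also: plate controls were DMSO wells for no effect and wells without enzyme for full effect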
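Human LDH5 (2 nM) was incubated with 0.06 mM NADH and 0.2 mM pyruvate for 5 min at room temperature in Tris pH 7.4. Remaining NADH was coupled through diaphorase/resazurin, and resorufin fluorescence was read at 0 and 20 min.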
TDP1 cell CPT: qHTS for Inhibitors of human tyrosyl-DNA phosphodiesterase 1 (TDP1): qHTS in cells in presence of CPT; 12% of 420,000 active; chicken DT40 Tdp1-/-;hTDP1 cells + 20 nM CPT, ATP luminescence, 48 h; Potency, µM (titrated, usually from 46.2 µM), for inactives: top-dose activity change, negative = growth inhibition, actives largely listed as inhibitors; AID 686979, 2013; also: potency is read from the fitted curve at half-maximal effect; nearly all actives have a fitted effect of over 55% in size
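Chicken DT40 Tdp1-/- cells stably complemented with human TDP1 were seeded at 400 cells/well in medium containing 20 nM camptothecin, exposed to pin-transferred compounds, and grown at 37 °C for at least 48 hr. Viability was read as ATP luminescence.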
TDP1 cell noCPT: qHTS for Inhibitors of human tyrosyl-DNA phosphodiesterase 1 (TDP1): qHTS in cells in absence of CPT | DT40 Tdp1-/- hTDP1 cells, no CPT, ATP luminescence, 48 h | Potency, µM (highest dose often 46.2 µM), inactives show top-dose activity change, negative = growth inhibition, most hits filed as inhibitors | 15% of 420,000 active; also: potency is read from the fitted curve at half-maximal effect; nearly all actives have a fitted effect of over 55% in size
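Seeded 400 DT40-hTDP1 cells/well (vehicle DMSO, no 20 nM CPT); pinned compounds; ≥48 hr at 37 °C; CellTiter-Glo luminescence as viability measure.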
Gal4-VP16 FLuc: VP16 counterscreen qHTS for inhibitors of ROR gamma transcriptional activity; Potency, µM (titrated, usually from 53.6 µM), without a hit: top-dose activity, negative = inhibition, hits mostly inhibitors; AID 2546, 2010; Drosophila S2 Gal4-VP16 UAS-luciferase, luminescence, 20 h; 3.5% of 310,000 active;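 also: Gal4-VP16 expression switched on by copper sulfate through the metallothionein promoter; potency is read from the fitted curve at half-maximal effect; nearly all actives have a fitted effect of over 50% in size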
RORg inh: qHTS for inhibitors of ROR gamma transcriptional activity; Drosophila S2 Gal4-RORgamma UAS-luciferase reporter, 20 h; 5.4% of 310,000 active; AID 2551, 2010; Nuclear receptor ROR-gamma (Mus musculus), P51450; Potency, µM (doses to about 53.6 µM), inactives show top-dose activity change, negative = inhibition, usual class: inhibitors; also: potency is read from the fitted curve at half-maximal effect; nearly all actives have a fitted effect of over 60% in size
Target sequence (P51450 whole entry, looked up, the tested form may be a part): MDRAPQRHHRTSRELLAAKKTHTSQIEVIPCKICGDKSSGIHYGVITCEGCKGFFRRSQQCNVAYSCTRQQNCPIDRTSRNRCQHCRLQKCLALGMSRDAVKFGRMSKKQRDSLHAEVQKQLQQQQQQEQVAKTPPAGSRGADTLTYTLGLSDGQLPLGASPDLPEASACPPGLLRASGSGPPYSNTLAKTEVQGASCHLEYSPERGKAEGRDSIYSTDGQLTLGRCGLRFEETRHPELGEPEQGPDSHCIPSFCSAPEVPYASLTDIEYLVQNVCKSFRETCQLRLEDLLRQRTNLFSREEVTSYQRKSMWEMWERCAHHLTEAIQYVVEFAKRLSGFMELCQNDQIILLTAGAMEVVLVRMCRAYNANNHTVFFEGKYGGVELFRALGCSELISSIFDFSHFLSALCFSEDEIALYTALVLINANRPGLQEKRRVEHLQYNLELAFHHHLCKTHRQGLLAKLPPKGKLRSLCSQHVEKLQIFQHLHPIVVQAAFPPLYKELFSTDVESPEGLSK
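Compounds are pin-transferred onto Drosophila Schneider cells expressing a copper-inducible Gal4–ROR gamma transactivation domain fusion. After 1 hr, copper sulfate is added to 700 uM final; luciferase is read 20 hr later.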
* hit, by the source's call; ? = inconclusive; / = no result shown; [ ] = remark or other dose. Unless noted, calls follow the shape of the dose curve; as a rule, active = well fitted curve in the direction sought with a large enough effect; inconclusive = small, poorly fitted or top-dose-only effect, or another doubt; inactive = no such curve, though single readings can be large; an effect the other way counts as inactive or inconclusive. Unless noted, % is scaled to controls: 0 for no effect and ±100 for the full control effect.

SMILES | IL-1B inflam inh | LDHA inh | TDP1 cell CPT | TDP1 cell noCPT | Gal4-VP16 FLuc | RORg inh
C=CCN(CC=C)C(=S)NC(=O)Cc1cccc2ccccc12 | 34 | 0 | ? | ? | 0.79µM* | 0.2µM*
C=CCn1c(SCC(=O)N2CC(=O)Nc3ccccc32)nc2scc(-c3ccccc3)c2c1=O | -52* | 0 | ? | ? | -1% | 21%
Cc1ccc(C2=NC(C(F)(F)F)(C(F)(F)F)c3c(n(-c4ccc(F)cc4)c(=O)[nH]c3=O)N2)cc1 | 36 | -5 | 23µM* | 23µM* | -12% | ?
CCCCn1nnnc1CSc1nnc(-c2ccccc2)n1-c1ccccc1 | / | -31* | / | / | / | /
O=C(Nc1nc2ccc(Cl)cc2s1)c1ccco1 | 9 | -1 | -20% | ? | ? | ?
C[C@H](NC(=O)c1nc[nH]c1C(=O)N[C@H](C)c1ccccc1)C(=O)OCc1ccccc1 | 78 | 1 | -22% | -17% | 3% | -5%
Fc1ccccc1-c1nnc(SCCc2ccncc2)n1C1CC1 | / | -6 | / | / | / | /
CC(=O)N1CCN(C(C(=O)Nc2c(C)cccc2C)c2ccccc2OC(F)(F)F)CC1 (stereo unspecified) | 19 | -2 | 0% | -6% | / | /
CSc1ccccc1NC(=O)CN(C)Cc1c(O)ccc2ccccc12 | -10 | 18 | ? | 23µM* | -18% | ?
Cc1ccc(C(=O)C(C)OC(=O)c2ccc(Cl)c(N)c2)cc1 (stereo unspecified) | / | -2 | / | / | / | /
O=C(C1CCN(c2ncnc3c2nc2n3CCCCC2)CC1)N1CCN(c2ccc(Cl)cc2)CC1 | / | -14 | 10% | -2% | / | /
NC(=O)Cc1csc(NC(=O)CCc2ncc(-c3ccc(F)cc3F)o2)n1 | / | -9 | / | / | / | /
CCc1ccc2c(CN(C)CCOc3ccc(F)cc3)cc(=O)oc2c1 | / | -2 | / | / | / | /
COc1ccc(OC)c(CNC(=O)c2ccccc2NC(=O)c2nsc3ccccc23)c1 | / | 1 | ? | ? | / | /
CCN(CC)c1ccc(/C=N/NC(=O)c2ccco2)cc1 | 30 | 6 | ? | 3.3µM* | ? | 14µM*
Cc1ccc(/C=N/NC(=O)c2nnn(-c3nonc3N)c2CSc2ccccc2)o1 | ? | -3 | 5% | -13% | 11µM* | 7.1µM*
O=[N+]([O-])c1ccc(C(O)CN2CCN(C/C=C/c3ccccc3)CC2)cc1 (stereo unspecified) | ? | -8 | ? | 29µM* | -1% | 4%
O=C(CNC(=O)C1CC1)NC(c1ccccc1)c1cc2ccccc2o1 (stereo unspecified) | / | 10 | / | / | / | /
CCCNC(=O)C(C)Sc1nc(-c2ccco2)nc2ccccc12 (stereo unspecified) | / | 4 | / | / | / | /
CCn1cc(C(=O)NCCCN(CC(C)C)CC(C)C)c(=O)c2cc(S(=O)(=O)N3CCc4ccccc4C3)ccc21 | / | 0 | 8% | -10% | / | /
CCCn1nc(C(=O)N(C)Cc2cccc(OC)c2)c2ccccc2c1=O | / | 10 | / | / | / | /
CC(=O)Nc1ccc(S(=O)(=O)N2CCN(C)CC2)cc1 | 0 | -14 | ? | 14% | -1% | -30%
CC(C(=O)NC1CCCc2ccccc21)N1C(=O)C2CCCCC2C1=O (stereo unspecified) | 10 | -1 | 3% | 14% | / | /
O=C(Nc1nc(-c2ccc3ccccc3c2)cs1)c1ccc[n+]([O-])c1 | / | -2 | / | / | / | /
O=C(NCCNc1ccnc2cc(Cl)ccc12)c1ccccc1F | -14 | -4 | 6.5µM* | 4.1µM* | 11µM* | ?
COc1ccc(OC)c(NC(=O)c2cc3n(n2)C(C(F)(F)F)CC(c2ccc4c(c2)OCO4)N3)c1 (stereo unspecified) | -61* | 1 | ? | ? | -13% | 5%
COc1cc(NC(C)=O)ccc1NC(=O)c1cc2ccccc2o1 | -4 | -11 | ? | ? | 5% | 6%
CC(=O)NC(=S)Nc1ccccc1N1CCN(C(=O)c2ccccc2)CC1 | 26 | -3 | -21% | ? | 5µM* | 6.3µM*
